Shown are actives, neighbours in structure and some others; about 4.3% of the full set was active somewhere.
GLP-1R agonist – qHTS of GLP-1 Receptor Agonists. HEK293 GLP-1R CRE-luciferase, luminescence, 4-6 h; cells express a hypersensitive GLP-1R form. AID 624172, 2012. Glucagon-like peptide 1 receptor (Homo sapiens), P43220. Potency, µM (doses to about 45.6 µM), without a hit: at the highest dose activation, actives largely listed as activators. 380,000 tested, 0.007% active; also: potency is read from the fitted curve at half-maximal effect; % of control where 0% means no effect
Target sequence (P43220 whole entry, looked up): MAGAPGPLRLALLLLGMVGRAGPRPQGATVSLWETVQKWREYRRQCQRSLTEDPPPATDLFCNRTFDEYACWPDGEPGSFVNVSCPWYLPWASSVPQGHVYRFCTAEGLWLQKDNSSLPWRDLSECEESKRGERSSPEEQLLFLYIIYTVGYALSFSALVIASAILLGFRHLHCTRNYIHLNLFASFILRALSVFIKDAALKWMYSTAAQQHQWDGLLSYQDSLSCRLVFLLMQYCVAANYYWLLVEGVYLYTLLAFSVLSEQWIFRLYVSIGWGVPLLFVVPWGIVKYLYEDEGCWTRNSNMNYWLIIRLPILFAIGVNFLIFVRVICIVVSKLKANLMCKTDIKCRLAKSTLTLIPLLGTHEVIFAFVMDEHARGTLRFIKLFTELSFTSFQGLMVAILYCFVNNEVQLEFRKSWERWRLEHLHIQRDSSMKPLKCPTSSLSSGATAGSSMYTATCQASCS
DRD3 agonist – qHTS of D3 Dopamine Receptor Agonist: qHTS; D(3) dopamine receptor (Homo sapiens), P35462; D3R DiscoveRx beta-arrestin cells, luminescence, 90 min; max activation, %; 410,000 tested, 0.58% active; in the data active = max activation above about 30%; also: 0% is about no effect
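Agonist mode: compounds and dopamine controls were applied to plated cells for 90 min at 37 degrees C after an overnight attachment at 1500 cells/well. Luminescent read-out followed 30 - 60 minutes at room temperature with DiscoveRx detection reagent.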
D3 antag – qHTS of D3 Dopamine Receptor Antagonist: qHTS | D(3) dopamine receptor (Homo sapiens), P35462 | D3R cells, DiscoveRx beta-arrestin luminescence, antagonist mode; active compounds read low | max response, negative = inhibition, % | 360,000 tested, 2.5% active | AID 652054, 2013; in the data active = max response below about -50%; inconclusive = no clear call, values can overlap the other calls; also: % is scaled to controls: 0 for no effect and ±100 for the full control effect
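Cells plated overnight at 1500 cells/well, then exposed to library compounds with dopamine controls for 90 minutes at 37 degrees C. DiscoveRx reagent added for 30–60 minutes at room temperature; luminescence read, quantitative HTS format.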
GLP-1R inv ag – qHTS of GLP-1 Receptor Inverse Agonists (Inhibition Mode); HEK293 GLP-1R CRE-luciferase, luminescence, 24 h; GLP-1R form is constitutively active; Glucagon-like peptide 1 receptor (Homo sapiens), P43220; 410,000 tested, 1.6% active; Potency, µM (series often up to 38.3 µM), for inactives: at the top dose activity change, negative = inhibition, hits mostly inhibitors; also: potency is read from the fitted curve at half-maximal effect; % is scaled to controls: 0 for no effect and ±100 for the full control effect; nearly all actives have a fitted effect of over 55% in size
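HEK293 cells stably co-expressing constitutively active GLP-1R and a cAMP-responsive luciferase reporter were seeded in DMEM with 10% Nu serum, given compounds after 12 h, and incubated 24 h at 37 deg C. Luminescence was then read.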
Active calls of the source: *; [ ] = remark or other dose. Unless noted, calls follow the shape of the dose curve; as a rule, active = well fitted curve in the direction sought with a large enough effect; inconclusive = small, poorly fitted or top-dose-only effect, or another doubt; inactive = no such curve, though single readings can be large; an effect the other way counts as inactive or inconclusive.

What do the screens show for `O=C(c1ccc(OC2CCN(Cc3ccccc3OC(F)F)CC2)cc1)N1CCCC1`?
GLP-1R agonist: -1%; DRD3 agonist: -4; D3 antag: 6; GLP-1R inv ag: 3.2µM*

What do the screens show for `CCCNC(=O)CCc1nnc2ccc(N3CCN(c4cccc(OC)c4)CC3)nn12`?
DRD3 agonist: 4; GLP-1R inv ag: 1%

What do the screens show for `COc1ccc([C@H]2CC(=O)C=C(c3ccc(OC(F)(F)F)cc3)C2)cc1`?
GLP-1R agonist: -1%; DRD3 agonist: -14; D3 antag: inconclusive; GLP-1R inv ag: inconclusive

Results for Cc1ccc(-c2cc(NC(=O)COc3ccc(Cl)cc3C)on2)cc1 ?
DRD3 agonist: -12; GLP-1R inv ag: 5%

What do the screens show for `CCN(CC1COc2ccccc2O1)C(=O)CN1C(=O)NC(C)(c2ccc(C)cc2)C1=O` (stereo not given)?
GLP-1R agonist: 0%; DRD3 agonist: 5; D3 antag: -6; GLP-1R inv ag: inconclusive

What do the screens show for `CCCCNC(=O)NNC(=O)C1CC1(c1ccccc1)c1ccccc1` (stereo not given)?
GLP-1R agonist: -3%; DRD3 agonist: 0; D3 antag: 1; GLP-1R inv ag: -19%

Results for CC(=O)/C(N=Nc1ccc(SC(F)F)cc1)=C(\C)O ?
GLP-1R agonist: 19%; DRD3 agonist: 1; D3 antag: -59*; GLP-1R inv ag: -4%

How did CCCCNC(=O)c1ccccc1NC(=O)CCSc1ccccc1 do in these assays?
GLP-1R agonist: 24%; DRD3 agonist: 4; D3 antag: 59; GLP-1R inv ag: 10µM*

How did c1cc(CN2CCCCC2)cc(OCCCNc2nc3ccccc3s2)c1 do in these assays?
GLP-1R agonist: 26%; DRD3 agonist: -80; D3 antag: -75*; GLP-1R inv ag: inconclusive

What do the screens show for `CCOC(=O)c1c(C)[nH]c(N=Nc2ccccc2)c1C`?
GLP-1R agonist: 11%; DRD3 agonist: 0; D3 antag: -19; GLP-1R inv ag: 10µM*

Results for CC(C)(C)c1ccc(OCCCN2CCCC2)cc1 ?
GLP-1R agonist: -5%; DRD3 agonist: -2; D3 antag: -11; GLP-1R inv ag: inconclusive

Results for CC(C)c1ccccc1-n1c(SCC(=O)c2ccc3c(c2)NC(=O)CO3)nc2ccccc2c1=O ?
GLP-1R agonist: 14%; DRD3 agonist: 1; D3 antag: 1; GLP-1R inv ag: 10µM*

What do the screens show for `O=C(O)c1nn(Cc2ncc(-c3cccc(Cl)c3)o2)c(=O)c2ccccc12`?
GLP-1R agonist: 8%; DRD3 agonist: 33*; D3 antag: 8; GLP-1R inv ag: 21%

What do the screens show for `CCc1ccc(NC(=S)N(CCN2CCCCC2)Cc2ccco2)cc1`?
GLP-1R agonist: 9%; DRD3 agonist: -36; D3 antag: -68*; GLP-1R inv ag: inconclusive

Results for O=C(CC1CC2CCC1C2)OCC(=O)c1c[nH]c2ccccc12 (stereo not given) ?
GLP-1R agonist: 4%; DRD3 agonist: 2; D3 antag: 1; GLP-1R inv ag: 10µM*

What do the screens show for `COc1cc2c(cc1O)CCN[C@]21CS[C@@H]2c3c(OC(C)=O)c(C)c4c(c3[C@H](COC1=O)N1[C@@H]2[C@H]2c3c(cc(C)c(OC)c3O)C[C@@H]([C@@H]1O)N2C)OCO4`?
DRD3 agonist: -14

How did CCN1/C(=C(\O)c2ccccc2)C(=O)c2ccccc2S1(=O)=O do in these assays?
GLP-1R agonist: -14%; DRD3 agonist: -5; D3 antag: -56*; GLP-1R inv ag: -27%

What do the screens show for `COc1cccc(CN(C)C(=O)c2ccccc2Sc2ccccc2C#N)c1OC`?
GLP-1R agonist: 12%; DRD3 agonist: -2; D3 antag: 1; GLP-1R inv ag: 8.9µM*

How did CC(=O)OC1CCC2(C)C(CCC3C4CC=C(C(C)=O)C4(C)OC(=O)CC32)C1 (stereo not given) do in these assays?
GLP-1R agonist: -6%; DRD3 agonist: -14; D3 antag: -94*; GLP-1R inv ag: inconclusive

Results for CCOC(=O)C1CCC(CN(Cc2ccc(OC)cc2)S(=O)(=O)c2ccc(F)c(C(=O)Nc3ccc(C)c(C)c3)c2)CC1 (stereo not given) ?
DRD3 agonist: -4; GLP-1R inv ag: inconclusive

Results for CCC(=O)OC1CCC2C3CCc4cc(O)ccc4C3CCC12C (stereo not given) ?
GLP-1R agonist: 4%

How did Cn1c(=O)c2cc(NC(=S)NCc3ccccc3F)ccc2n1Cc1ccccc1 do in these assays?
GLP-1R agonist: -4%; DRD3 agonist: -11; D3 antag: -14; GLP-1R inv ag: -6%

How did COc1ccc(C(=O)C=Cc2ccc3c(c2)OCO3)cc1OC do in these assays?
GLP-1R agonist: 14%; DRD3 agonist: 9; D3 antag: 30; GLP-1R inv ag: 104%

Results for COc1ccc(C(=O)/C(Br)=C\C(=O)O)cc1 ?
DRD3 agonist: 18

What do the screens show for `CC/C(=N\NC(=O)c1nnn(-c2nonc2N)c1-c1ccc2c(c1)OCO2)c1ccccc1`?
GLP-1R agonist: 9%; DRD3 agonist: 10; D3 antag: -13; GLP-1R inv ag: inconclusive

Results for O=C(NC1CCCCC1)C(c1ccc(O)c(O)c1)N(C(=O)Cn1nnc2ccccc21)c1cccc(O)c1 (stereo not given) ?
GLP-1R agonist: 2%; DRD3 agonist: 1; D3 antag: 0; GLP-1R inv ag: 8%[7.66 µM]

How did Cc1ccc(C)c(N2CCN(C(=O)c3ccc(-c4nc(COc5ccccc5)c(C)o4)cc3)CC2)c1 do in these assays?
DRD3 agonist: 6; GLP-1R inv ag: inconclusive

Results for c1ccc(CN2CCC(N3CCN(Cc4ccc5c(c4)OCO5)CC3)CC2)cc1 ?
GLP-1R agonist: 12%; DRD3 agonist: -10; D3 antag: -11; GLP-1R inv ag: -13%

How did CN(C)CCOC1c2ccccc2C=Cc2ccccc21 do in these assays?
GLP-1R agonist: 4%; DRD3 agonist: -13; D3 antag: inconclusive; GLP-1R inv ag: inconclusive

How did CSCCC(NS(=O)(=O)c1ccc2c(c1)oc(=O)n2C)C(=O)NCCc1ccc(C)cc1 (stereo not given) do in these assays?
DRD3 agonist: -15; GLP-1R inv ag: 15%

How did OCC1(Cc2cccc(Cl)c2)CCCN(Cc2cnn(-c3ccccc3)c2)C1 (stereo not given) do in these assays?
GLP-1R agonist: 2%; DRD3 agonist: -18; D3 antag: -62*; GLP-1R inv ag: inconclusive

Results for Cc1c(C(=O)N2CC(C)OC(C)C2)oc2ccccc12 (stereo not given) ?
GLP-1R agonist: 10%; DRD3 agonist: -1; D3 antag: -72*; GLP-1R inv ag: 0%

What do the screens show for `COc1ccc(S(=O)(=O)Nc2cc3c4c(oc3c3ccccc23)CCCC4=O)cc1`?
GLP-1R agonist: 4%; DRD3 agonist: 1; D3 antag: inconclusive; GLP-1R inv ag: 5µM*

Results for Cc1ccc(N/N=C2\CCS(=O)(=O)c3sccc32)cc1 ?
GLP-1R agonist: 15%; DRD3 agonist: -3; D3 antag: -11; GLP-1R inv ag: 4µM*

From PubChem BioAssay
